Laboratory results reported in the supplement of paper PMC11732987, “Enantioselective OTUD7B fragment discovery through chemoproteomics screening and high-throughput optimisation” (Communications Chemistry, 2025).

Key:
Experiment in all cases: log2 ratio of Biotin-Ahx-Ub-VS probe labelling (fragment/DMSO); higher = less target engagement (more negative = stronger competition), active = hit call of the paper (q ≤ 0.05, log2 ratio ≤ -1)
Details in all cases: compound concentration: 200 uM; treatment time: 3 h
USP16 = USP16 (UniProt Q9Y5T5)
Summary of the method: (§1)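 Labelled DUBs were enriched with NeutrAvidin, digested with LysC and trypsin, and run by diaPASEF LC-MS/MS. The labelling used Biotin-Ahx-Ub-VS at 0.5 µM final for 1 h on HEK293T lysate (495 µg per sample) previously treated in triplicate with fragment at 200 µM or vehicle for 3 h. Values are average log2 fragment/vehicle ratios by unpaired t-test on global-median-normalised Spectronaut quantities of proteins with ≥2 unique peptides.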

USP19 = molecular target: T1, USP19 (UniProt O94966)
T1 sequence (whole entry): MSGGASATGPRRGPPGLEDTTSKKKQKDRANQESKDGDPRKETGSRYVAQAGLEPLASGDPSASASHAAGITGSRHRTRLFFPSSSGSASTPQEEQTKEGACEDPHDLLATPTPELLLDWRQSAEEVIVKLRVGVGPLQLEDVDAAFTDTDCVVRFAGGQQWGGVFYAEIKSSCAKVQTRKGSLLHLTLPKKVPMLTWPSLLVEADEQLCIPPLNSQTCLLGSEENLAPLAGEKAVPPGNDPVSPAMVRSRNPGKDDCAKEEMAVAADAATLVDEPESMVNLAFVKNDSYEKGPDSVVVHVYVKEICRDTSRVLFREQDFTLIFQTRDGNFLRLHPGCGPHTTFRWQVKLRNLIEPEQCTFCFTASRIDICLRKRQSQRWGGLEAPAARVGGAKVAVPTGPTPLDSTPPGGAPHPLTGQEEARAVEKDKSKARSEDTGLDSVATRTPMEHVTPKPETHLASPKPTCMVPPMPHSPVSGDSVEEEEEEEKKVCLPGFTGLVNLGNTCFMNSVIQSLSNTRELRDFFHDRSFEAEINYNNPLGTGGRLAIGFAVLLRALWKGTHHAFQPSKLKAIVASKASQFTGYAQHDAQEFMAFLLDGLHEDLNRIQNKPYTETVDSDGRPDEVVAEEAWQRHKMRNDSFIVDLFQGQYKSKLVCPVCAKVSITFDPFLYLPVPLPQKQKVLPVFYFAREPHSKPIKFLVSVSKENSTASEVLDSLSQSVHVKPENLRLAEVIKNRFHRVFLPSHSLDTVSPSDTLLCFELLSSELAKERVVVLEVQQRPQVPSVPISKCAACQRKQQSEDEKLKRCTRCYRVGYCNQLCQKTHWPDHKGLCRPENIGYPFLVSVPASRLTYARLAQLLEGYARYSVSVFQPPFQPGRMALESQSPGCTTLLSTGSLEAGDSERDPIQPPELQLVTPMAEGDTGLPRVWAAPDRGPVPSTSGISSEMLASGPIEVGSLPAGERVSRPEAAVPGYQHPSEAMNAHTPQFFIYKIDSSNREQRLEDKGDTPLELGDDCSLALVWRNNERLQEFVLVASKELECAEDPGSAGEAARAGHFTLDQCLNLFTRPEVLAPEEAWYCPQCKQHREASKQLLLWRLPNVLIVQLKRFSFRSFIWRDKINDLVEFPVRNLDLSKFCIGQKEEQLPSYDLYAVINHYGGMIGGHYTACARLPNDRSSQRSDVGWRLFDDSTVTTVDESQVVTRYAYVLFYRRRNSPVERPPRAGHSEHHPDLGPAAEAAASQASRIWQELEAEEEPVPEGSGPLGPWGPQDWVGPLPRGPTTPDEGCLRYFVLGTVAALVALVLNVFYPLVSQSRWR
Summary of the method: as §1

USP24 = USP24 (UniProt Q9UPU5)
Summary of the method: as §1

USP25 = molecular target: T2, USP25 (UniProt Q9UHP3)
T2 sequence (whole entry): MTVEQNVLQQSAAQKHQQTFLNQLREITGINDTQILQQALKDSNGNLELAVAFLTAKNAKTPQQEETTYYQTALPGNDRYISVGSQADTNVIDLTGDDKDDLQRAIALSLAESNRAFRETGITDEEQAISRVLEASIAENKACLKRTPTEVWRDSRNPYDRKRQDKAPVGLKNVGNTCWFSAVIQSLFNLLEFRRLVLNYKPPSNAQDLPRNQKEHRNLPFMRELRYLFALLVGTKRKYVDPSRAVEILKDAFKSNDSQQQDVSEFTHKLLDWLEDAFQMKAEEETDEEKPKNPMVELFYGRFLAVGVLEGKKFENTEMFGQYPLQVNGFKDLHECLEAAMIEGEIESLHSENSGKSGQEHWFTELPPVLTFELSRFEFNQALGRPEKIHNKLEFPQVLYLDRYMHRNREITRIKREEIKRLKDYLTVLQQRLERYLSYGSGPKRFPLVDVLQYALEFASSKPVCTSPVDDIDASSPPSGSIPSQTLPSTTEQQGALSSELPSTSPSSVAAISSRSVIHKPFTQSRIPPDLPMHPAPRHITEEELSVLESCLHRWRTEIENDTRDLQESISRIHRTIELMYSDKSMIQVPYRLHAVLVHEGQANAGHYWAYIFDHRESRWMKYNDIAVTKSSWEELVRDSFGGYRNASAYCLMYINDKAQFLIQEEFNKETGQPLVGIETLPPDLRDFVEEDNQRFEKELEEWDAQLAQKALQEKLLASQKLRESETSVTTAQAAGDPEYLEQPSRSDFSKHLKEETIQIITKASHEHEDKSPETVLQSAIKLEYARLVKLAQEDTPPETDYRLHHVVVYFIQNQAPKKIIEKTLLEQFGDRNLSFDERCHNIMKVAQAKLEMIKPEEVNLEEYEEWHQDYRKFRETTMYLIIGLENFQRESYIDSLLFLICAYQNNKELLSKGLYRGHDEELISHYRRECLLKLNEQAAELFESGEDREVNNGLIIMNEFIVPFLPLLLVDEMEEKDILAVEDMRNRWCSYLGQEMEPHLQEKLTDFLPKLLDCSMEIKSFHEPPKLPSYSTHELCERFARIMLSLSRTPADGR
Summary of the method: as §1

USP28 = molecular target: T3, USP28 (UniProt Q96RU2)
T3 sequence (whole entry): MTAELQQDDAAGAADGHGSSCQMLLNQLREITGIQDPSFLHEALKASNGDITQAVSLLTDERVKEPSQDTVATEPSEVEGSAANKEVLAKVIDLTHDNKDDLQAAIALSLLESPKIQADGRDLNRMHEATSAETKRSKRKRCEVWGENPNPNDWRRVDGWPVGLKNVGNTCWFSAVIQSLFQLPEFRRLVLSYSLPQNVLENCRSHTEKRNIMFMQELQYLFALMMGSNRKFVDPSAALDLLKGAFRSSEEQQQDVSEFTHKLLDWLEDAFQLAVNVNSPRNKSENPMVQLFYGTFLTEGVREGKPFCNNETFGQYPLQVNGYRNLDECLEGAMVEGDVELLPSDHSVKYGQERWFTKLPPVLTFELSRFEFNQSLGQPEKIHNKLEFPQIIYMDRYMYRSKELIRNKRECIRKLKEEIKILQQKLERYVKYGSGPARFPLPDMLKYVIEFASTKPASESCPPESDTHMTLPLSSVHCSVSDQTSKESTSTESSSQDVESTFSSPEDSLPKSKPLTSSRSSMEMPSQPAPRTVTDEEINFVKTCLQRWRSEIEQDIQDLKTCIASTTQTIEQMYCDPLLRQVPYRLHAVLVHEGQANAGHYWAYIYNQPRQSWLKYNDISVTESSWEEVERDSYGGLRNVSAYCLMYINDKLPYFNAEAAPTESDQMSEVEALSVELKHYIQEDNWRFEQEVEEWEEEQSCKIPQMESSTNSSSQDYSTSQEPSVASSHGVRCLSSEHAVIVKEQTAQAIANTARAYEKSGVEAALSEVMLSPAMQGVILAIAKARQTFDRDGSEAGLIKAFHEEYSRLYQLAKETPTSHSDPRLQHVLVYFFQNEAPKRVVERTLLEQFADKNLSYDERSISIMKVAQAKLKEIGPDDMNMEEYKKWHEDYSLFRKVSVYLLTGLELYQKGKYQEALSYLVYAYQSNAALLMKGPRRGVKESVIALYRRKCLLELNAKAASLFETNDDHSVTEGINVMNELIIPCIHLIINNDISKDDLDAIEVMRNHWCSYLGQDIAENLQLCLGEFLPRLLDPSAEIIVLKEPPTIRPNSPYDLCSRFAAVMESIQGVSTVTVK
Summary of the method: as §1

Measured: log2 ratio of Biotin-Ahx-Ub-VS probe labelling

Sequence of USP24 (Q9UPU5 whole entry): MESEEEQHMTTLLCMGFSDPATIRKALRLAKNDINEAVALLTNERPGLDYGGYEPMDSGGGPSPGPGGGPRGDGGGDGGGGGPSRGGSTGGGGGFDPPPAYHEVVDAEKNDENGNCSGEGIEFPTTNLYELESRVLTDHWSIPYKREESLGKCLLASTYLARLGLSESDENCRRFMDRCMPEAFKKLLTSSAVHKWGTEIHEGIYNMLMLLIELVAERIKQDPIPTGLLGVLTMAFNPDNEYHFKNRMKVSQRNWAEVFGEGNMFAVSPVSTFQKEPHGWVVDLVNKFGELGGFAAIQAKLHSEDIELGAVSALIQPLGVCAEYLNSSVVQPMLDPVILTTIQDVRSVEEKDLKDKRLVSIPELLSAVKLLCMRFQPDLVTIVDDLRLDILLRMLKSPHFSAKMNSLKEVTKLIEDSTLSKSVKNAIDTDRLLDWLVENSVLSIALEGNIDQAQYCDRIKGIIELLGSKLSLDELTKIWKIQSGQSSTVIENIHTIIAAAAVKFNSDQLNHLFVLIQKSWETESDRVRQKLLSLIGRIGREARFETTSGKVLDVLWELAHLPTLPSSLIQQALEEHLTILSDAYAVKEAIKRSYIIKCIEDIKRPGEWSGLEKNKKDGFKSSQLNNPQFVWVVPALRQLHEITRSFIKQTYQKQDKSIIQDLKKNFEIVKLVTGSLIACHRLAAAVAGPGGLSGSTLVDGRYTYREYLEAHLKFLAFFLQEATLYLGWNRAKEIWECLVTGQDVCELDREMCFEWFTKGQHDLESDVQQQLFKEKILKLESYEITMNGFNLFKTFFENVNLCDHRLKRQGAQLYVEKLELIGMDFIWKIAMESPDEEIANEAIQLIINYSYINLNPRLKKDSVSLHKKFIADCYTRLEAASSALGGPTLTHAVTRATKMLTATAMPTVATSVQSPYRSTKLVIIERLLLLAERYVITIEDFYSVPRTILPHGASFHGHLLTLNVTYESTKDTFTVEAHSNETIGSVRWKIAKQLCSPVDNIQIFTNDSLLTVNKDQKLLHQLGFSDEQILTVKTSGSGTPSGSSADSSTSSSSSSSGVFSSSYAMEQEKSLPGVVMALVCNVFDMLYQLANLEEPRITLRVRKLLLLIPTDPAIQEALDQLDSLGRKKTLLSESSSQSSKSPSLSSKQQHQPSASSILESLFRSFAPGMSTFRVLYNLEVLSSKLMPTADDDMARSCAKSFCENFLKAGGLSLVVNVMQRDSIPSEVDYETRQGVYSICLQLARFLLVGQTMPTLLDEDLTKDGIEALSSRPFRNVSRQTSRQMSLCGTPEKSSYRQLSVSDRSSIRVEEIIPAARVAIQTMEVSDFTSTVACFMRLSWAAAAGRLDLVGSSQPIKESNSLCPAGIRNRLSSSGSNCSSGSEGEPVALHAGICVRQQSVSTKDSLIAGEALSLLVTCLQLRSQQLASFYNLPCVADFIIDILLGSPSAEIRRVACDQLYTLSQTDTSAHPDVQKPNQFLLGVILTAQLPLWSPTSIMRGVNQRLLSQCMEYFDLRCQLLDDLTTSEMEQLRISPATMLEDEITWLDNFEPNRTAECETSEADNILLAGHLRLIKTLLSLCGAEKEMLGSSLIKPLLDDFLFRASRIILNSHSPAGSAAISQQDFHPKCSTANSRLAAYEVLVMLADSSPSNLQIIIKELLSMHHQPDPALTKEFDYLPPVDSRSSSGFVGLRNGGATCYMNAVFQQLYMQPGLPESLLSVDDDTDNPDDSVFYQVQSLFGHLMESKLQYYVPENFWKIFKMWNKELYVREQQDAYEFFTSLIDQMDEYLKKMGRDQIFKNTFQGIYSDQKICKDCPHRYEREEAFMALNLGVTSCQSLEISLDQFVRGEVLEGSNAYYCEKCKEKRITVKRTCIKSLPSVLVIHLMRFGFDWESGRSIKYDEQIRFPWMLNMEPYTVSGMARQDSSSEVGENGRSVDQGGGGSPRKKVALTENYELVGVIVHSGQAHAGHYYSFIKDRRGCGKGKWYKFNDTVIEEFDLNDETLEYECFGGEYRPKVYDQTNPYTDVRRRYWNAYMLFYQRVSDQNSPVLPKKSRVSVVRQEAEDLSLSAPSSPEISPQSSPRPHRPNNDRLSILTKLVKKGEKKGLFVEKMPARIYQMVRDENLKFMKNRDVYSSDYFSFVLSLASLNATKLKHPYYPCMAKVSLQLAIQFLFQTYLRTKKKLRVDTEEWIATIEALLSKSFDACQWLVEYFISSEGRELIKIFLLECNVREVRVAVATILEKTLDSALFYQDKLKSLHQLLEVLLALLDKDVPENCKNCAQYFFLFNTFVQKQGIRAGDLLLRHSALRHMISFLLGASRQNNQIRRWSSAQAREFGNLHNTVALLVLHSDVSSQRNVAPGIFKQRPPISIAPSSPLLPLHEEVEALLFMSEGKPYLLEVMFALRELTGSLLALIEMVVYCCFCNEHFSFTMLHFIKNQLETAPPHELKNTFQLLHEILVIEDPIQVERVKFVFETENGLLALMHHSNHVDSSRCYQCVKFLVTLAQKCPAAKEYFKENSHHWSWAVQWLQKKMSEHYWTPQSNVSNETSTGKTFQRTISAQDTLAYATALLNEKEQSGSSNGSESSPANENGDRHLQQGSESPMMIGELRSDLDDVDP
Sequence of USP16 (Q9Y5T5 whole entry, looked up, the tested form may be a part): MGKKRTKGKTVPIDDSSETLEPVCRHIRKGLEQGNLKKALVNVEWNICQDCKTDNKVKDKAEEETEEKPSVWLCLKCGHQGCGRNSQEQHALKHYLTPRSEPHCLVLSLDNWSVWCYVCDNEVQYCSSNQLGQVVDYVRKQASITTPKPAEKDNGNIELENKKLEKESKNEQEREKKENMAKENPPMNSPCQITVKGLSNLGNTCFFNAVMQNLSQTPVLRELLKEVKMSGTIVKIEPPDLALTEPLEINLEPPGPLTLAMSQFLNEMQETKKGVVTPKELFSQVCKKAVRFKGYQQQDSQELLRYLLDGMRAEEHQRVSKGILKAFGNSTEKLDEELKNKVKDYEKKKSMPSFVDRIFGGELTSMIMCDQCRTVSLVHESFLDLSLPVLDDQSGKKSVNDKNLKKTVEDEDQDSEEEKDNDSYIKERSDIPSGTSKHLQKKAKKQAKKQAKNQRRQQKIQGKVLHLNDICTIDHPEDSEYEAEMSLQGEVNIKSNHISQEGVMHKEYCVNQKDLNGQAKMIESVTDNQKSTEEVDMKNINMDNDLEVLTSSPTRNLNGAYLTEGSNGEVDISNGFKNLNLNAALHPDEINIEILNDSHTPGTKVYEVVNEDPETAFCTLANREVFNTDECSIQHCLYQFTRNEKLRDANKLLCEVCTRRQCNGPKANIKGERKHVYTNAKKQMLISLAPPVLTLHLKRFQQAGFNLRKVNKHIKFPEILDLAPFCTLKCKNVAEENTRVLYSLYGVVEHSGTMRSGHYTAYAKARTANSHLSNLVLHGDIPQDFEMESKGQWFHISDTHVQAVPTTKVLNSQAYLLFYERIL

COCC[C@@H](NC(=O)CCl)c1ccccc1
inactive: USP16 -0.303 | USP19 -0.0952 | USP24 -0.153 | USP25 -0.293 | USP28 -0.388
